# TRb-SRC2 inh – disrupts binding of human TR beta to SRC2; 280,000 compounds, 0.065% hits; Potency, µM (series often up to 106 µM), hits mostly inhibitors; TRbeta-SRC2 peptide binding, fluorescence polarization; receptor liganded with 1 µM T3; further: nearly all actives have a fitted effect of over 50% in size
# Target sequence (P10828 whole entry, looked up): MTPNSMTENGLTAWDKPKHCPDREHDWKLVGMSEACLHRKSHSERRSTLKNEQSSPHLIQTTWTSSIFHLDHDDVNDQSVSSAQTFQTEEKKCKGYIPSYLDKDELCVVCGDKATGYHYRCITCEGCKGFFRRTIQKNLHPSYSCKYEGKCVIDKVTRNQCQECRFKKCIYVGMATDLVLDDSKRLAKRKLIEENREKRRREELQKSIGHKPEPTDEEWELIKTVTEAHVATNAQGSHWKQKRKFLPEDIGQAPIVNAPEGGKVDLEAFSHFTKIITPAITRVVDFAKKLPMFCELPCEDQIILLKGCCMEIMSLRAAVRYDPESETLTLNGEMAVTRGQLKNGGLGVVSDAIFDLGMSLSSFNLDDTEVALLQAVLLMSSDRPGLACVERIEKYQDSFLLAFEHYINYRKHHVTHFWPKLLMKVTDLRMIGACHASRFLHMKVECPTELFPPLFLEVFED
#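 Read-out is fluorescence polarization (555 nm excitation, 632 nm emission) of a Texas Red SRC2 coactivator peptide; loss of signal reflects blocked binding to human TRb ligand-binding domain in the presence of 1 uM T3.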
# HTT cytoprotect – cytoprotection in Huntington HTT-Q103 PC12 cell model | PC12 HTT-Q103 induced, cytoprotection, ATP luminescence, 40 h | Potency, µM (titrated, usually from 56.4 µM), most hits filed as activators | 230,000 compounds, 0.14% hits; further: nearly all actives have a fitted effect of over 45% in size
#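 PC12 cells with ecdysone-inducible HTT exon 1 Q103-GFP, induced with 100 nM tebufenozide and co-treated with library compounds in a dose series (1536-well, 1500 cells/well). Cytoprotection read as ATP content by ATPlite luminescence.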
# KDM4E inh – blocks human JMJD2E demethylase activity | B2RXH2 | JMJD2E catalytic domain, FDH-coupled NADH fluorescence (FDH is formaldehyde dehydrogenase) | Potency, µM (titrated, usually from 57.1 µM), actives largely listed as inhibitors | 230,000 compounds, 1.6% hits | AID 2147; active means well fitted inhibition curve with a large enough effect, not every such curve was filed as active; inconclusive means small, poorly fitted or top-dose-only effect, or another doubt; inactive means no such curve, though single readings can be large or run the other way; further: nearly all actives have a fitted effect of over 50% in size
# Coupling enz – counter-screen for Giardia aldolase inhibitors: coupling enzyme system | 290,000 compounds, 0.67% hits | activity change, negative = inhibition, % at 58.2 µM, hits read low | coupling enzyme system counterscreen, AmpLite Red fluorescence | AID 2472; in the data active means activity change below about -30%
#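 Coupling enzymes only (glyceraldehyde-3-phosphate) + compound, at 57.5 uM final, 10 min RT; add substrate/coupling/AmpLite Red mix, 20 min RT; fluorescence ex 525/em 598 nm. Actives flag coupling-system interference.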
# HTT aggregate – mutant huntingtin aggregation inhibition; PC12 HttQ103-GFP aggregates, Acumen cytometry, 40 h; Potency, µM (highest dose often 46.1 µM), usual class: inhibitors; 220,000 compounds, 1.1% hits; AID 1688; further: nearly all actives have a fitted effect of over 60% in size
#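 PC12 cells stably carrying ecdysone-inducible HTT exon 1 Q103–GFP were induced with tebufenozide (100 nM final) and treated with library compounds in titration. GFP aggregates in lysates were counted by laser scanning cytometry.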
# TR SRC2 fluor cs – Texas Red fluorescence interference in TRb-SRC2 counter-screen | TRb/SRC2 Texas Red total fluorescence interference | Potency, µM (titrated, usually from 106 µM) | 280,000 compounds, 0.29% hits | AID 1479; active means well fitted curve in either direction with a large enough effect; inconclusive means small, poorly fitted or top-dose-only effect
#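 Human TRb ligand-binding domain at 0.6 uM with 20 nM Texas Red SRC2 peptide in Tris buffer containing 1 uM T3 and 5% DMSO, incubated with compound 5 h at ambient temperature. Total fluorescence (555/632 nm) calculated as parallel + 2 × perpendicular.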
# Hits are given with their value; i = inactive; ? = inconclusive; nt = no result given; ! = repeats disagree; [ ] = remark or other dose. Shown are actives, neighbours in structure and some others; about 2% of the full set was active somewhere. Unless noted, the call rests on the fitted dose curve; in most records, active means well fitted curve in the direction sought with a large enough effect; inconclusive means small, poorly fitted or top-dose-only effect, or another doubt; inactive means no such curve, though single readings can be large; an effect the other way counts as inactive or inconclusive.
SMILES,TRb-SRC2 inh,HTT cytoprotect,KDM4E inh,Coupling enz,HTT aggregate,TR SRC2 fluor cs
Cc1cc[n+](-c2nc3ccccc3nc2C(=C=[N-])C#N)cc1,i,i,i,-41,i,i
O=[N+]([O-])c1ccc2c(c1)Cc1ccccc1-2,i,nt,nt,nt,nt,i
C[Si](Cl)(Cl)c1ccccc1,i,nt,nt,nt,nt,i
Nc1nc(-c2nn(Cc3ccccc3F)c3ncccc23)ncc1C1CC1,i,nt,nt,i,nt,i
Cn1cnc([N+](=O)[O-])c1[Se]c1nc(N)nc2c1ncn2[C@@H]1O[C@@H](CO)[C@H](O)[C@@H]1O,nt,i[10 µM],nt,nt,nt,nt
Cc1ccc(S(=O)(=O)N=C=O)cc1,i,nt,nt,nt,nt,i
O=C1c2ccccc2CCC1CNCCc1ccc(O)cc1 (centres undefined),i,i,nt,nt,nt,i
CN(C)CCCc1c2ccccc2nc2ccc(Cl)cc12,nt,i[10 µM],nt,nt,nt,nt
CCCCNC(=O)Nc1cc(C(F)(F)F)c[nH]c1=O,i,i,i,-43.1,i,i
CC[N+]1=C(C)C(C)(C)c2cc(C)ccc21,?,i,i,i,2.51µM,39.8µM[fluorescent]
N#CCCCN1C(=O)C(=C(C#N)C#N)c2ccccc21,i,i[10 µM],i,-35,i[9.22 µM],i
O=C(CSc1ccccn1)N/N=C/c1cc([N+](=O)[O-])ccc1O,i,i[10 µM],13µM,i,i[9.22 µM],i
Oc1cc2c(cc1O)C1c3ccc(O)c(O)c3OCC1(O)C2 (centres undefined),i,i,0.71µM,-72!,i[9.22 µM],i
COC(=O)CC1Oc2ccc(F)cc2-n2cc(-c3ccc(C)cc3)nc21 (centres undefined),i,nt,nt,nt,nt,i
O=C1C2C3C=CC(C3)C2C(=O)N1CNc1ccc(O)cc1 (centres undefined),25µM,i,?,-54,?,i
Cc1nnn(-c2nonc2N)c1C(=O)N/N=C/c1ccccc1O,i,i[10 µM],13µM,i,?,i
CCN(CC)S(=O)(=O)c1ccc(N=NC2=C(O)CCCC2=O)cc1,40µM,i[10 µM],i,i,i,45µM[fluorescent]
COc1cccc(/C=N/Nc2snc(SC)c2C#N)c1O,i,nt,i,i,11.2µM,i
Cc1ccc(S(=O)(=O)N2CCCc3cc(NC(=O)c4ccc(Cl)cc4)ccc32)cc1,i,nt,nt,nt,nt,i
Cc1nnn(-c2nonc2N)c1C(=O)N/N=C/c1cccc2ccccc12,i,i[10 µM],?,i,i,i
O=C(Cc1cccs1)NC1CC(=O)N(c2ccc(F)cc2)C1 (centres undefined),i,nt,nt,nt,nt,i
O=C(c1cc(-c2cccs2)nc2ccccc12)N1CCN(S(=O)(=O)c2cccc(F)c2)CC1,i,i,?,i,0.63µM,i
CCC(C)NC(=S)N1CCN(Cc2ccccc2)CC1 (centres undefined),i,nt,i,i,0.56µM,i
CCOc1ccc(N(CC(=O)Nc2cccc(Cl)c2)S(=O)(=O)c2c(C)noc2C)cc1,i,i,i,i,22µM,i
c1ccc2c(c1)CCC[C@H]2C1=NCCN1,nt,i[1.9 µM],nt,nt,nt,nt
SMILES,TRb-SRC2 inh,HTT cytoprotect,KDM4E inh,Coupling enz,HTT aggregate,TR SRC2 fluor cs
CCOCCCn1c(=N)c(C(=O)NCc2cccnc2)cc2c(=O)n3cc(C)ccc3nc21,i,nt,nt,nt,nt,i
COc1ccc(/C=C/C(=O)c2cc(O)ccc2O)cc1,i,5.01µM,?,i,nt,i
CCCCCCCCCC[N+](C)(C)Cc1ccccc1,i,nt,nt,nt,nt,i
CN1C(=O)C(Cl)(Cl)C(=O)c2ccccc21,i,i[10 µM],?,-74.8,?,i
Cc1ccc(Cl)cc1NC(=O)CCCn1c(=O)c2cccn2c2ccccc21,i,nt,nt,nt,nt,i
COc1ccccc1N1CCN(/N=C/c2ccc(O)c(O)c2)CC1,i,i[10 µM],28µM,i,i[9.22 µM],i
C[C@@H]1CCC[C@]2(C)CCCC[C@@]12O,i,nt,nt,i,nt,i
Cc1ccc(-c2nnc(Nc3ccc(F)cc3)c3ccccc23)cc1S(=O)(=O)N1CCN(C)CC1,i,nt,nt,nt,nt,i
